# Assay results published in the antibiotic and cytotoxicity screens of Wong et al. (2023).
# Among all 39,000 compounds or so, about 1,500 (3.8%) were called active. This excerpt belongs to a sample that is enriched for actives.
# Test system: HSkMC (human skeletal muscle cells)
# Test: cytotoxicity call (relative viability < 0.9)
# Settings: 10 µM
row,SMILES,cytotoxicity call
1,Cc1noc(C)c1S(=O)(=O)N(C)C[C@H]1Oc2ccc(N(C)C)cc2CC(=O)N([C@@H](C)CO)C[C@H]1C,inactive
2,C[C@@H]1CN([C@@H](C)CO)C(=O)Cc2cc(NC(=O)Cc3ccccc3)ccc2O[C@H]1CN(C)Cc1ccc(C(F)(F)F)cc1,inactive
3,C[C@@H]1CCCCO[C@@H](CN(C)Cc2ccc(C(F)(F)F)cc2)[C@H](C)CN([C@H](C)CO)C(=O)c2cc(NC(=O)Nc3ccc4c(c3)OCO4)ccc2O1,active
4,C[C@@H]1CCCCO[C@@H](CN(C)Cc2ccc(Cl)c(Cl)c2)[C@@H](C)CN([C@H](C)CO)C(=O)c2cc(NC(=O)Cc3ccccc3)ccc2O1,active
5,C[C@H](CO)N1C[C@H](C)[C@@H](CN(C)Cc2ccc(-c3ccccc3)cc2)Oc2ccc(NS(=O)(=O)c3ccc(F)cc3)cc2CC1=O,inactive
6,C[C@@H]1CN([C@H](C)CO)C(=O)Cc2cc(NC(=O)Nc3ccc(F)cc3)ccc2O[C@@H]1CN(C)Cc1ccc(-c2ccccc2)cc1,inactive
7,C[C@H]1CN([C@@H](C)CO)C(=O)Cc2cc(NC(=O)CCC(F)(F)F)ccc2O[C@H]1CN(C)S(=O)(=O)c1cccs1,inactive
8,C[C@@H]1CCCCO[C@@H](CN(C)S(=O)(=O)c2ccc(Cl)cc2)[C@@H](C)CN([C@@H](C)CO)C(=O)c2cc(NC(=O)Nc3cccc4ccccc34)ccc2O1,inactive
9,C[C@@H]1CN([C@@H](C)CO)C(=O)c2cc(NC(=O)c3ccccc3)ccc2O[C@@H](C)CCCCO[C@@H]1CN(C)S(=O)(=O)c1ccc(F)cc1,inactive
10,C[N+](C)(C)CCCC[C@@H]1NC(=O)[C@@H]2C[C@H](C(=O)NCc3ccc(F)cc3)[C@H](c3cccc(OCCO)c3)N2C1=O,inactive
11,Cc1ccc(S(N)(=O)=O)cc1,inactive
12,C[C@H](CO)N1C[C@H](C)[C@H](CN(C)C(=O)CCC(F)(F)F)OCCCC[C@H](C)Oc2ccc(NS(=O)(=O)c3ccccc3)cc2C1=O,inactive
13,C[C@H]1CN([C@@H](C)CO)C(=O)c2cccc(NC(=O)Nc3ccc(C(F)(F)F)cc3)c2O[C@H]1CN(C)Cc1ccc(-c2ccccc2)cc1,inactive
14,CO[C@@H]1CN(C)C(=O)c2cc(NS(=O)(=O)c3ccccc3C)ccc2OC[C@H](C)N(S(C)(=O)=O)C[C@H]1C,inactive
15,C[C@H](CO)N1C[C@H](C)[C@H](CN(C)C(=O)Nc2cccc3ccccc23)OCCCC[C@H](C)Oc2ccc(NS(=O)(=O)c3cn(C)cn3)cc2C1=O,inactive
16,C[C@@H]1CN([C@H](C)CO)C(=O)c2cccc(NC(=O)c3nc4ccccc4s3)c2O[C@@H]1CN(C)C(=O)Nc1cccc2ccccc12,inactive
17,COC(=O)[C@@H](Cc1ccccc1)N[C@H](/C=C/C1CC1)[C@@H](O)CCn1cc(-c2ccc(C(=O)NO)cc2)nn1,inactive
18,CC1(C)CCC(c2ccc(Cl)cc2)=C(CN2CCN(c3ccc(C(=O)NS(=O)(=O)c4ccc(N[C@@H](CCN5CCOCC5)CSc5ccccc5)c(S(=O)(=O)C(F)(F)F)c4)cc3)CC2)C1,active
19,CCS(=O)(=O)Nc1ccc2c(c1)C(=O)N(C)[C@@H]1CC[C@@H](CC(=O)N[C@H]3CCN(Cc4ccccc4)C3)O[C@H]1CO2,inactive
20,CCn1c(N)c(C(N)=O)sc1=S,inactive
21,Cc1ccc(-c2ccc3c(c2)O[C@@H](CN(C)C(=O)NC(C)C)[C@@H](C)CN([C@H](C)CO)S3(=O)=O)cc1,inactive

row,SMILES,cytotoxicity call
1,COc1ccc(S(=O)(=O)Nc2ccc3c(c2)C(=O)N([C@H](C)CO)C[C@H](C)[C@@H](CN(C)Cc2ccc(Cl)c(Cl)c2)O3)cc1,inactive
2,Cc1noc(C)c1NC(=O)Nc1cccc2c1O[C@@H](CN(C)S(=O)(=O)c1ccccc1)[C@@H](C)CN([C@H](C)CO)C2=O,inactive
3,CC[C@@H](C)n1ncn(-c2ccc(N3CCN(c4ccc(OC[C@H]5CO[C@](Cn6cncn6)(c6ccc(Cl)cc6Cl)O5)cc4)CC3)cc2)c1=O,inactive
4,C[C@H](CO)N1C[C@H](C)[C@H](CN(C)Cc2ccc3c(c2)OCO3)OCCCC[C@H](C)Oc2ccc(NC(=O)Nc3cccc4ccccc34)cc2C1=O,active
5,CN(C)CC(=O)N1[C@@H]2Cn3c(cccc3=O)[C@H]1[C@@H](C(=O)NCc1ccccc1)[C@@H]2CO,inactive
6,COc1ccc(C(=O)C=Cc2ccccc2)cc1,inactive
7,Cc1ccc(S(=O)(=O)Nc2ccc3c(c2)CC(=O)N([C@@H](C)CO)C[C@@H](C)[C@H](CN(C)Cc2ccc(C(F)(F)F)cc2)O3)cc1,inactive
8,C[C@H]1CCCCO[C@@H](CN(C)C(=O)Nc2ccc(F)cc2)[C@@H](C)CN([C@@H](C)CO)C(=O)c2cc(NS(=O)(=O)c3cccs3)ccc2O1,inactive
9,C[C@@H]1CCCCO[C@H](CN(C)C(=O)NC2CCCCC2)[C@H](C)CN([C@H](C)CO)C(=O)c2cc(NC(=O)c3ccncc3)ccc2O1,inactive
10,COc1ccc(S(=O)(=O)N(C)C[C@H]2Oc3c(NC(=O)c4ccncc4)cccc3C(=O)N([C@@H](C)CO)C[C@H]2C)cc1,inactive
11,O=c1nc[nH]c2c1ncn2[C@H]1CC[C@@H](CO)O1,inactive
12,CO[C@H]1/C=C\C=C(/C)C(=O)NC2=CC(=O)C=C(C2=O)[C@H](OC)[C@@H](C)C[C@H](OC)[C@H](O)[C@@H](C)/C=C(\C)[C@@H]1OC(N)=O,inactive
13,NC(=O)NC(=O)C[n+]1ccc(/C=N/O)cc1,inactive
14,C[C@@H]1CN([C@H](C)CN(C)C)C(=O)c2cc(NC(=O)Cc3cn(C)c4ccccc34)ccc2O[C@H]1CN(C)S(=O)(=O)c1ccc(Cl)cc1,active
15,COc1ccc(CN(C)C[C@H]2Oc3c(NC(=O)Nc4ccc(C(F)(F)F)cc4)cccc3C(=O)N([C@H](C)CO)C[C@@H]2C)cc1,active
16,COc1ccc(S(=O)(=O)N(C)C[C@H]2OCCCC[C@@H](C)Oc3ccc(NC(=O)Nc4ccc(C(F)(F)F)cc4)cc3C(=O)N([C@H](C)CO)C[C@H]2C)cc1,inactive
17,C[C@H](CO)N1C[C@H](C)[C@@H](CN(C)Cc2ccncc2)Oc2ccc(NC(=O)Nc3ccc(C(F)(F)F)cc3)cc2CC1=O,active
18,C=CC[C@H](CC(=O)N(CCO)Cc1ccccc1)C(=O)N[C@H](COC(=O)[C@@H](CC=C)Cc1ccc(F)cc1)Cc1c[nH]c2ccccc12,inactive
19,C[C@@H]1CN([C@@H](C)CO)C(=O)c2cc(NC(=O)CCC(F)(F)F)ccc2O[C@@H](C)CCCCO[C@@H]1CN(C)C(=O)C1CCCCC1,inactive
20,O=C(C[C@H]1C=C[C@@H](NC(=O)Nc2cc(F)ccc2F)[C@@H](CO)O1)NCCCN1CCOCC1,inactive
21,CC(C)(C)S(=O)N1Cc2cc(C(=O)Nc3ccc(-c4ccccc4)cc3)nc(-c3cccc(-c4cccc(F)c4)c3)c2[C@@H]1CCO (some centres undefined),active

row,SMILES,cytotoxicity call
1,C[C@H](CO)N1C[C@H](C)[C@H](CN(C)Cc2ccc(-c3ccccc3)cc2)Oc2ccc(NC(=O)Nc3cccc4ccccc34)cc2C1=O,active
2,C[C@@H]1CN([C@@H](C)CO)C(=O)c2cc(NC(=O)Nc3ccccc3)ccc2O[C@@H](C)CCCCO[C@H]1CN(C)S(=O)(=O)c1cccs1,inactive
3,NCc1cccc(-c2ccccc2)c1,inactive
4,C[C@H](CO)N1C[C@H](C)[C@H](CN(C)Cc2ccc(O)cc2)OCc2ccccc2-c2c(n(C)c3ccccc23)C1=O,inactive
5,COc1ccc(S(=O)(=O)Nc2ccc3c(c2)C(=O)N([C@H](C)CO)C[C@@H](C)[C@@H](CN(C)Cc2ccc(C(F)(F)F)cc2)OCCCC[C@@H](C)O3)cc1,active
6,N[C@H](C(=O)O)[C@@H](OCc1ccccc1)C(=O)O,inactive
7,CC(C)NC(=O)Nc1ccc2c(c1)C(=O)N([C@@H](C)CO)C[C@H](C)[C@@H](CN(C)S(=O)(=O)c1ccccc1)O2,inactive
8,COc1ccc(S(=O)(=O)N[C@@H]2C=C[C@H](CC(=O)N3CCC(Cc4ccccc4)CC3)O[C@@H]2CO)cc1,inactive
9,C[C@@H]1CN([C@@H](C)CO)C(=O)c2cc(NC(=O)NC3CCCCC3)ccc2O[C@@H]1CN(C)Cc1ccc(-c2ccccc2)cc1,active
10,C[C@H](CO)N1C[C@H](C)[C@@H](CN(C)Cc2ccc(-c3ccccc3)cc2)Oc2c(NC(=O)CCCCCC(=O)Nc3ccccc3N)cccc2C1=O,inactive
11,C[C@@H]1CN([C@H](C)CO)C(=O)c2cccc(NC(=O)C3CC3)c2O[C@H]1CN(C)S(=O)(=O)c1cn(C)cn1,inactive
12,COc1ccc2c3c([nH]c2c1)[C@H](CO)N(C[C@]13CN(CCc2ccccc2)C1)C(=O)CN1CCOCC1,inactive
13,CC(C)(C)S(=O)N1Cc2cc(C(=O)N3CCN(Cc4ccccc4)CC3)nc(-c3cccc(-c4cc5ccccc5o4)c3)c2[C@H]1CCO (some centres undefined),active
14,C/C=C(/C)C(=O)O[C@@H]1[C@H](OC(C)=O)[C@]2(CO)[C@H](O)C[C@]3(C)C(=CC[C@H]4[C@@]5(C)CC[C@H](O[C@@H]6O[C@H](C(=O)O)[C@@H](O[C@@H]7O[C@H](CO)[C@@H](O)[C@H](O)[C@H]7O)[C@H](O)[C@H]6O[C@@H]6O[C@H](CO)[C@@H](O)[C@H](O)[C@H]6O)[C@](C)(CO)[C@@H]5CC[C@]43C)[C@@H]2CC1(C)C,inactive
15,C[C@H](CO)N1C[C@H](C)[C@@H](CN(C)S(=O)(=O)c2ccc(Oc3ccccc3)cc2)OCc2cnnn2CCCC1=O,inactive
16,COc1ccc(S(=O)(=O)N(C)C[C@@H]2OCCCC[C@@H](C)Oc3ccc(NC(=O)c4ccccc4)cc3C(=O)N([C@H](C)CO)C[C@H]2C)cc1,inactive
17,C[C@H](CO)N1C[C@H](C)[C@H](CN(C)Cc2ccc(C(F)(F)F)cc2)OCCCC[C@H](C)Oc2ccc(NC(=O)Nc3ccc(F)cc3)cc2C1=O,inactive
18,C[C@@H]1CCCCO[C@H](CN(C)C(=O)C2CCCCC2)[C@H](C)CN([C@H](C)CO)C(=O)c2cc(NS(=O)(=O)c3ccc(Cl)cc3)ccc2O1,inactive
19,C[C@@H]1CN([C@@H](C)CO)C(=O)c2cc(C#CC(C)(C)O)cnc2O[C@H]1CN(C)C(=O)CN(C)C,inactive
20,C[C@@H]1CN([C@H](C)CO)C(=O)c2ccccc2-c2ccccc2CO[C@@H]1CN(C)Cc1ccccc1C(F)(F)F,inactive
